Measurements from publication PMC13083723 (Patterns, 2026).
Screen size: about 5,400 compounds; about 190 (3.5%) showed an effect of 50% or more. This is one part of a sample in which strong results are shown more often than they occur. Starred links: 1 amine or outer side, 2 acyl side, 3 side chain; linkers in the order of their positions; H or OH if unused. Positions of bridges follow the written chain, without caps; N, C: chain ends. Non-standard residues stand in square brackets, D forms with d. Residues, ends and D or L forms follow the SMILES beside them. *: point of attachment. X5 = NC1=N[C@@H](O)C[C@H]([C@H](N[*:1])C(=O)[*:2])N1; ΔAla(Z-3-ureido) = NC(=O)N/C=C(\N)C(=O)O; β3hOrn = NCCC[C@H](N)CC(=O)*; Dap = NC[C@H](N)C(=O)O

Tested on: Vero-E6
Assay: primary screen, phospholipidosis by LipidTOX staining; higher = more effect of the substance
Conditions: 10 µM
Method in brief: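 Single-concentration screen at 10 μM, with DMSO 0.1 v/v % and amiodarone 10 μM as controls. Read-out is LipidTOX Red phospholipid staining, which tolerates aldehyde fixation, in Vero-E6 cells.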

SMILES	result_ITMP [%]
O=C(c1ccc(-c2ccc(Cl)cc2)o1)N(Cc1ccccn1)c1ccc(N2CCNCC2)cc1	104
CCN(CCCc1ccccc1)CCCc1ccccc1	58.9
CN1CCCN(C(c2ccccc2)c2ccc(Cl)cc2)CC1 (centres unmarked)	82.5
Cc1ccc(C(=O)Nc2ccc(CN3CCN(C)CC3)c(C(F)(F)F)c2)cc1C#Cc1cnc2cccnn12	11.4
NCCC(O)(P(=O)([O-])O)P(=O)([O-])O	-8.19
CSc1ccc(C(=O)c2nc(O)[nH]c2C)cc1	-1.45
CC(=O)CC(=O)[O-]	1.77
CC/C(=C(\c1ccccc1)c1ccc(OCCN(C)C)cc1)c1ccccc1	49.4
CC(O)(P(=O)([O-])O)P(=O)([O-])O	-0.98
C[N+]1(C)[C@@H]2C[C@@H](OC(=O)C(O)(c3cccs3)c3cccs3)C[C@H]1[C@@H]1O[C@@H]12	-2.59
Nc1ncnc2c1ncn2C1O[C@H](COP(=O)(O)OP(=O)([O-])OP(=O)([O-])O)[C@@H](O)[C@H]1O (some centres unmarked)	6.44
O=C(O)[C@@H](S)[C@@H](S)C(=O)O	-5.93
O=C(O)C[CH2][Ge](=[O])[O][Ge](=[O])[CH2]CC(=O)O	-3.6
COCCCC/C(=N\OCCN)c1ccc(C(F)(F)F)cc1	48.9
O=C([O-])CCCCCCCCC(=O)[O-]	-5.98
Cc1ncc(NC(=O)c2ccc(CN3CCN(C)CC3)c(C(F)(F)F)c2)cc1Nc1nccc(-c2cccnc2)n1	9.33
COc1ccccc1N1CCN(CCCCNC(=O)c2ccc3ccccc3c2)CC1	34.4
O=C([O-])[C@H](O)[C@@H](O)[C@H](O)[C@H](O)C(O)CO (some centres unmarked)	-2.51
Cc1ccc(NC(=O)c2cccc(N(C)C)c2)cc1NC(=O)c1ccc(O)cc1	-6.05
NCCC[C@H](N)CC(=O)N[C@H]1CNC(=O)[C@H]([C@H]2C[C@H](O)N=C(N)N2)NC(=O)/C(=C/NC(N)=O)NC(=O)[C@H](CO)NC(=O)[C@H](CO)NC1=O (β3hOrn-[Dap]SS[ΔAla(Z-3-ureido)][X5]; lactam 1-C)	-3.72
CC(=O)Nc1ccc(NC(=S)NC(=O)c2ccc(C(C)(C)C)cc2)cc1	2.55
CC[C@H]1[C@@H](O)[C@@H]2[C@H](CC[C@]3(C)[C@@H]([C@H](C)CCC(=O)O)CC[C@@H]23)[C@@]2(C)CC[C@@H](O)C[C@@H]12	-0.78

SMILES	result_ITMP [%]
O=C1NC(c2ccccc2)(c2ccccc2)C(=O)N1COP(=O)([O-])[O-]	-0.37
O=[N+]([O-])O[C@@H]1CO[C@H]2[C@@H]1OC[C@@H]2O	-9.17
O=C([O-])CN1CCN(CC(=O)[O-])CCN(C(CO)C(O)CO)CCN(CC(=O)[O-])CC1.[Gd+3] (centres unmarked)	-1.16
CCN(CC)C(C)CN1c2ccccc2Sc2ccccc21 (centres unmarked)	63.9
C1Cc2[nH]nc(-c3nnn[nH]3)c2C1	-1.64
CN1CCN(c2ccc(OC(F)(F)F)c(Nc3ncc4c(n3)-c3c(c(C(N)=O)nn3CCO)CC4)c2)CC1	-0.49
Cc1ccc(Sc2ccccc2N2CCNCC2)c(C)c1	57.3
OCCN1CCN(CCCN2c3ccccc3Sc3ccc(Cl)cc32)CC1	84.7
O=C([O-])c1cc2cc(Cc3cccnc3)ccc2o1	-0.95
Cc1ccc(C(=O)N(CCCN)[C@@H](c2oc3cc(Cl)ccc3c(=O)c2Cc2ccccc2)C(C)C)cc1	92.7
COc1ccc(OCC2c3cc(OC)c(OC)cc3CCN2C(=O)c2cccc(Cl)c2)cc1 (centres unmarked)	-4.92
C[CH2][Hg][S]c1ccccc1C(=O)[O-]	6.82
C[C@@H](NCCCc1cccc(C(F)(F)F)c1)c1cccc2ccccc12	61.8
COc1cc2ncc(-c3ccccc3)nc2cc1OC	-10.1
CC(=O)c1ccc2c(c1)C(=O)C1(CC1)O2	0.63
C#C[C@]1(O)CC[C@H]2[C@@H]3CCC4=CC(=O)CC[C@@H]4C3CC[C@@]21CC (some centres unmarked)	-2.07
CCOc1cc2ncc(C#N)c(Nc3ccc(F)c(Cl)c3)c2cc1NC(=O)/C=C/CN(C)C	73.9
C=C[C@H]1C[N@]2CC[C@H]1C[C@@H]2[C@@H](O)c1ccnc2ccc(OC)cc12	11.5
O=C(NC1CCN(CCc2c[nH]c3ccccc23)CC1)c1ccccc1	6.62
CCOc1ccc(/N=C(/C)Nc2ccc(OCC)cc2)cc1	3.29
CCN(CCO)CCCC(C)Nc1ccnc2cc(Cl)ccc12 (centres unmarked)	1.54
CN1CCN(CCCN2c3ccccc3Sc3ccc(C(F)(F)F)cc32)CC1	81.3

SMILES	result_ITMP [%]
CC(C)(O)CC(=O)[O-]	-6.24
Cc1ccc(-c2n[nH]c3c2C(c2cccc(O)c2)N(c2ccc(C(=O)O)cc2)C3=O)cc1 (centres unmarked)	0.62
CC(=O)N[C@@H]1C[C@H](O)[C@@H](CO)O[C@H]1O[C@H]1[C@H](O)[C@@H](O)[C@H](O)O[C@@H]1C(=O)[O-]	-0.41
CC(Cc1cccc(C(F)(F)F)c1)NCCOC(=O)c1ccccc1 (centres unmarked)	6.92
CCSc1ccc2c(c1)N(CCCN1CCN(C)CC1)c1ccccc1S2	59.1
C[C@H](CCC(=O)[O-])[C@H]1CCC2C3C(=O)CC4CC(=O)CC[C@]4(C)C3CC(=O)[C@@]21C (some centres unmarked)	4.65
C=CC(=O)Nc1cc2c(Nc3ccc(F)c(Cl)c3)ncnc2cc1C#CC(C)(C)N1CCN(C)CC1	36.6
O=c1[nH]c2ccccc2n1CCCN1CCN(C(c2ccccc2)c2ccccc2)CC1	26.4
CCCC[C@H](NC(C)=O)C(=O)N[C@H]1CC(=O)NCCCC[C@@H](C(=O)O)NC(=O)[C@H](Cc2c[nH]c3ccccc23)NC(=O)[C@H](CCCNC(=N)N)NC(=O)[C@@H](Cc2ccccc2)NC(=O)[C@H](Cc2cnc[nH]2)NC1=O	-3.41
O=C(O)COc1ccc(C(=O)c2cccs2)c(Cl)c1Cl	-7.59
Clc1ccc(C2(c3ccc(-c4cn[nH]c4)cc3)CCNCC2)cc1	96.9
CCCC[C@@H](NC(=O)[C@@H](Cc1cn(C(=O)OC)c2ccccc12)NC(=O)[C@H](CC(C)(C)C)NC(=O)N1[C@H](C)CCC[C@@H]1C)C(=O)[O-]	-3.76
COc1cc2c(cc1O)C(CCc1ccc(Cl)cc1)N(C)CC2 (centres unmarked)	64
NC(Cc1c[nH]c2ccc(O)cc12)C(=O)O (centres unmarked)	-1.81
NC[C@@](O)(c1ccc(Cl)cc1)c1ccc(-c2cn[nH]c2)cc1	63.1
NC(N)=NC(=O)c1cnn(-c2cccc3ncccc23)c1C1CC1	-1.94
COc1cc2c(Oc3ccc(NC(=O)C4(C(=O)Nc5ccc(F)cc5)CC4)cc3F)ccnc2cc1OCCCN1CCOCC1	80.1
O=C(O)c1ccc(N[C@H]2O[C@H](CO)[C@@H](O)[C@H](O)[C@@H]2O)cc1	-5.7
C[C@H](CCC(=O)O)[C@H]1CC[C@H]2[C@@H]3CC[C@@H]4C[C@H](O)CC[C@]4(C)[C@H]3C[C@H](O)[C@]12C	0.11
O=c1[nH]c2ccccc2c(=O)n1CCCN1CCN(c2ccccc2)CC1	-3.31
COc1ccc(CCN(C)CCCN2CCc3cc(OC)c(OC)cc3CC2=O)cc1OC	-1.11
CNc1ncc2cc(-c3cc(NC(=O)NCCC(C)(C)C)c(F)cc3C)c(C)nc2n1	-7.16

SMILES	result_ITMP [%]
CN1CCN(C2=Nc3ccccc3Sc3ccc(Cl)cc32)CC1	26.7
CCN(CC)CCNC(=O)COc1ccc(OC)cc1	-4.1
Cc1ccc2c(c1)c1c3n2CCNC3CCC1 (centres unmarked)	51.5
CNCCCN1c2ccccc2CCc2ccccc21	36.6
C[C@H](Oc1cc(-c2cnn(C3CCNCC3)c2)cnc1N)c1c(Cl)ccc(F)c1Cl	70.2
C[C@]12C=CC(=O)C=C1CCC1C2[C@@H](O)C[C@@]2(C)C1CC[C@]2(O)C(=O)COC(=O)CCC(=O)O (some centres unmarked)	-5.57
C[C@H](CCC(=O)NCCS(=O)(=O)O)[C@H]1CC[C@H]2[C@@H]3[C@H](O)C[C@@H]4C[C@H](O)CC[C@]4(C)[C@H]3C[C@H](O)[C@]12C	-2.23
CCCC(CCC)C(=O)NCC(N)=O	-5.65
Cc1c(N)nc([C@H](CC(N)=O)NC[C@@H](N)C(N)=O)nc1C(=O)N[C@H](C(=O)N[C@@H](C)[C@H](O)[C@@H](C)C(=O)N[C@@H](C(=O)NCCc1nc(-c2nc(C(=O)NCCC[S+](C)C)cs2)cs1)[C@@H](C)O)C(O[C@H]1O[C@H](CO)[C@H](O)[C@@H](O)[C@H]1O[C@H]1O[C@H](CO)[C@@H](O)[C@H](OC(N)=O)[C@@H]1O)c1c[nH]cn1 (some centres unmarked)	7.07
CNC(=O)c1ccccc1Nc1nc(Nc2ccc3c(c2OC)CCC[C@H](N2CCN(CCO)CC2)C3)ncc1Cl	139
CCc1oc2ccccc2c1C(=O)c1ccc(OCC(=O)O)cc1	-9.49
O=C(O)CC/C=C\C[C@@H]1CO[C@H](c2ccccc2Cl)O[C@@H]1c1ccccc1O (racemic)	-1.11
Cc1cnc(Nc2ccc(N3CCN(C)CC3)cc2)nc1Nc1cccc(S(=O)(=O)NC(C)(C)C)c1	21.8
O=C(O)c1ccccc1-c1ccc(C(F)(F)F)cc1	-4.47
C[C@]12C=CC(=O)N[C@@H]1CC[C@@H]1[C@@H]2CC[C@]2(C)[C@@H](C(=O)Nc3cc(C(F)(F)F)ccc3C(F)(F)F)CC[C@@H]12	-3.63
CCCn1c(=O)c2nc(C3CCCC3)[nH]c2n(CCC)c1=O	9.14
CC(=O)NCCc1c[nH]c2ccccc12	-3.74
Fc1cc(F)c2c(c1)[C@H]1C=CC[C@H]1C(c1cccnc1)N2 (mixture of isomers)	-14.4
CCCCN(CCCC)CCC(O)c1cc2c(Cl)cc(Cl)cc2c2cc(C(F)(F)F)ccc12 (centres unmarked)	68.8
CN1CCC(COc2cnc(-c3cccc(Cn4nc(-c5cccc(C#N)c5)ccc4=O)c3)nc2)CC1	2.15
